“And” between values parts separate entries of the source, which are not always exact repeats. Identical values can stand only once. Results filed as inconclusive are left out. A number with no mark means an inactive call. Calls come from the whole dose curve; as a rule, active = well fitted activation curve with a large enough effect in the repeat runs; inconclusive = weak or mixed curves; inactive = no such curve, though single readings can be large or run the other way.
Biological target: Nuclear receptor subfamily 1 group I member 2 (Rattus norvegicus) (UniProt Q9R1A7)
Sequence (Q9R1A7 whole entry, looked up): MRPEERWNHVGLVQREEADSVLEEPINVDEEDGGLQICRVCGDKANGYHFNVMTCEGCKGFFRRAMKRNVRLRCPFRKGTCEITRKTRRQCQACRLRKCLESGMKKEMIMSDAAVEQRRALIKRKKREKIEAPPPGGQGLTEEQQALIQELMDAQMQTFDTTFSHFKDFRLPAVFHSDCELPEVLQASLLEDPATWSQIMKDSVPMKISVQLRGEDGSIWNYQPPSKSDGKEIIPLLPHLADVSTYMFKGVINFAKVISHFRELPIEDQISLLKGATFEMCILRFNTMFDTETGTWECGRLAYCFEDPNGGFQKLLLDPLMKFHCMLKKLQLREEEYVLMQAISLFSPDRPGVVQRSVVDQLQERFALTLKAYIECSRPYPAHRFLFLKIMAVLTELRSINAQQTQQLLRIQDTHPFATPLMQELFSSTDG
Test: Rat pregnane X receptor (rPXR) activation by small molecules, qHTS assay (AID 1346983); note: nearly all actives have a fitted effect of over 20% in size
Details: rPXR luciferase reporter cells, One-Glo luminescence, 24 h; max activation: active compounds read high
From the text: National Center for Advancing Translational Sciences [NCATS] NIH Chemical Genomics Center [NCGC] U.S. Environmental Protection Agency [EPA] National Institutes of Environmental Health Sciences [NIEHS] National Toxicology Program [NTP] Assay overview: The Pregnane X receptor (PXR), a ligand activated nuclear receptor plays a critical role in the regulation of genes involved in drug metabolism and transporters. PXR binds xenobiotics and when compounds interact with PXR produces enhanced expression of CYP3A genes. In humans PXR activation and CYP3A4 induction can be problematic due to their interactions with co-medicated drugs and decrease their efficacy or increase their own metabolism. However, there are known species-specific differences with regard to PXR activation that should be taken into account when animal PXR data are extrapolated to humans. A cell based rat PXR (rPXR) assay (developed by Puracyp, Inc., CA) was used to assess the activation of rPXR.
Assay Protocol Summary: rPXR cells were dispensed at 2,000 per well in 5uL of assay medium into white, solid-bottom 1536-well plates using a Multidrop Combi dispenser (Thermo Scientific). The assay plates were incubated at 37 C for 5hr before transferring 23 nL of test compounds dissolved in DMSO and positive control via Pintool station (Wako). The assay plates were incubated at 37 C for 24 hr. Then 5ul One-Glo assay reagent (Promega) was added to each plate by a Flying Reagent Dispenser (FRD, Aurora Discovery) and following 30 min incubation at room temperature, luciferase activity was quantified on a ViewLux plate reader (Perkin Elmer).
% is set by controls: 0 for no effect and ±100 for the full control effect.

| SMILES | max activation |
| --- | --- |
| CC(=O)O[C@H]1C[C@H](O[C@H]2[C@@H](O)C[C@H](O[C@H]3[C@@H](O)C[C@H](OC4CC[C@@]5(C)[C@H](CC[C@@H]6[C@@H]5CC[C@]5(C)[C@@H](C7=CC(=O)OC7)CC[C@]65O)C4)O[C@@H]3C)O[C@@H]2C)O[C@H](C)[C@H]1O[C@@H]1O[C@H](CO)[C@@H](O)[C@H](O)[C@H]1O (stereo not given in full) | -3.5% |
| COC([CH2][Hg])CNC(=O)c1ccccc1OCC(=O)O (stereo not given) | 7.87% |
| O=C(OCCN1CCCCC1)C(O)(c1ccccc1)c1ccccc1 | -1.73% |
| O=C1Nc2ccc(Cl)cc2C(c2ccccc2Cl)=NC1O (stereo not given) | -2.09% |
| COc1ccc(OC)c([C@@H](O)[C@H](C)N)c1 | -3.61% |
| C[C@]12C=CC(=O)C=C1CC[C@@H]1[C@@H]2CC[C@]2(C)OC(=O)CC[C@@H]12 | -1.12% |
| CC(N)Cc1ccc(O)cc1 (stereo not given) | -0.925% |
| CC1(C)[C@H](C=C(Cl)Cl)[C@H]1C(=O)OCc1c(F)c(F)cc(F)c1F | 4.71% |
| CC(C)NC(C)Cc1ccc(I)cc1 (stereo not given) | -3.06% |
| CC[C@H]1[C@@H]2C[C@H]3[C@@H]4N(C)c5ccccc5[C@]45C[C@@H](C2[C@H]5O)N3[C@@H]1O (stereo not given in full) | 0.0648% |
| CCCC(C)C1(CC)C(=O)NC(=O)NC1=O (stereo not given) | -2.06% |
| Cc1ccccc1-n1c(C)nc2ccccc2c1=O | 9.97% |
| CC(=O)[C@H]1CC[C@H]2[C@@H]3CC[C@@H]4C[C@H](O)CC[C@]4(C)[C@H]3CC[C@]12C | 6.21% |
| CC(C)C[C@H](CN)CC(=O)O | -2.72% |
| CCCCCc1cc(O)c2c(c1)OC(C)(C)[C@@H]1CCC(C)=C[C@@H]21 | -3.2% |
| [S]=[Sb](=[S])[S][Sb](=[S])=[S] | -0.774% |
| Oc1cc[c]([Hg][Cl])cc1 | -21.4% |
| S=C(S)N1CCNCC1 | -2.4% |
| CCCN1CCC[C@H](c2cccc(O)c2)C1 | -2.62% |
| CCCCNCC(O)c1ccc(O)cc1 (stereo not given) | -0.163% |

| SMILES | max activation |
| --- | --- |
| C[C@]12CC[C@H]3[C@@H](CCC4=CC(=O)CC[C@@]43C)[C@@H]1CC[C@H]2O | -0.613% |
| C[C@@H]([C@H](O)c1ccccc1)N(C)C | -2.62% |
| C[C@]12C[C@H]3S[C@H]3C[C@@H]1CC[C@@H]1[C@@H]2CC[C@]2(C)[C@@H](O)CC[C@@H]12 | 11.2% |
| C=CC[C@]1(O)CC[C@H]2[C@@H]3CCC4=CCCC[C@@H]4[C@H]3CC[C@@]21C | 1.23% |
| NCC(O)c1cccc(O)c1 (stereo not given) | -2.06% |
| CCC(N)Cc1c[nH]c2ccccc12 (stereo not given) | -0.551% |
| CNC(=O)Oc1ccccc1C(=O)Nc1ccccc1 | -3.26% |
| CCCCC[C@@H](O)C1C(=O)OC(C)[C@H](O)/C=C/C=C/C=C/C=C/C=C(\C)C(O)C(O)C(O)C[C@H](O)C[C@H](O)C[C@H](O)C[C@H](O)C[C@@H]1O (stereo not given in full) | 0.909% |
| Cc1cccc(C(C)c2cnc[nH]2)c1C (stereo not given) | -0.62% |
| C=CCC1(C(C)CCC)C(=O)N=C(S)NC1=O (stereo not given) | -2.22% |
| N#CC1(N2CCCCC2)CCCCC1 | -1.32% |
| C[C@@H](Cc1ccccc1)N(C)C | -2.61% |
| CNC(C)C(O)c1ccc(O)cc1 (stereo not given) | -2.76% and -1.51% |
| Cc1cc(C)cc(C(=O)OC2C[C@H]3CC[C@@H](C2)N3C)c1 (stereo not given in full) | -1.64% |
| Cc1ccccc1-n1c(CF)nc2ccc(N)cc2c1=O | -3.24% |
| OC[C@@H](O)[C@H]1O[C@@H]2O[C@@H](C(Cl)(Cl)Cl)O[C@@H]2[C@H]1O | -2% |
| CC(=O)O[C@H]1CC[C@H]2[C@@H]3CCC4=CC(=O)CCC4=C3C=C[C@]12C | -1.98% |
| CC(=O)O[C@H]1C[C@H](O[C@H]2[C@@H](O)C[C@H](O[C@H]3[C@@H](O)C[C@H](O[C@H]4CC[C@@]5(C)[C@H](CC[C@@H]6[C@@H]5C[C@@H](O)[C@]5(C)[C@@H](C7=CC(=O)OC7)CC[C@]65O)C4)O[C@@H]3C)O[C@@H]2C)O[C@H](C)[C@H]1O[C@@H]1O[C@H](CO)[C@@H](O)[C@H](O)[C@H]1O | 4.17% |
| [H+].[H+].[Hg+2].[O-]B([O-])[O-].[c-]1ccccc1 | -22% |
| CO[C@H]1[C@@H](O)C[C@H](O[C@H]2[C@@H](O)C[C@H](O[C@H]3[C@@H](O)C[C@H](O[C@H]4CC[C@@]5(C)[C@H](CC[C@@H]6[C@@H]5C[C@@H](O)[C@]5(C)[C@@H](C7=CC(=O)OC7)CC[C@]65O)C4)O[C@@H]3C)O[C@@H]2C)O[C@@H]1C | -4.43% |

Source: PubChem BioAssay (Tox21)
